Screens from PubChem.
ssDAF12 agonist – activates DAF-12 receptor from parasite S. stercoralis. HEK293 ssDAF-12/GRIP1 lit1-tk-luc reporter, luminescence; % of 3 µM dafachronic acid response. activation, % at 6.8 µM. 370,000 compounds, 1% hits. AID 652126;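 active = activation above the mean over all tested compounds plus 3 SD, cut at about 0.9% in these data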
GAA850 FXN act – activators of GAA850 frataxin (FXN) promoter. activation, % at 6 µM. HEK293 lucGAA850 FXN promoter luciferase reporter, 24 h; percent of 10 µM SAHA response. AID 540364. 360,000 compounds, 0.56% hits;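 active = activation above the average of all compounds screened plus 3 SD, cutoff fixed separately per campaign, cut at about 7.5% in these data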
hgDAF12 agonist – agonists of H. glycines DAF-12 nuclear receptor; HEK293 GAL4-hgDAF12 UAS-luciferase reporter, agonist luminescence; normalized to butyrate control; activation, % at 6.8 µM; 370,000 compounds, 1.8% hits; AID 687014;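 active = activation above a cutoff set at the mean of all screened compounds plus 3 SD, cut at about 10% in these data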
hcDAF12 agonist – H. contortus DAF-12 activation, primary screen | HEK293 hcDAF-12 lit1-tk-luc reporter, luminescence; 0% DMSO, 100% Δ7-dafachronic acid | activation, % at 6.8 µM | 370,000 compounds, 1.4% hits | AID 652067;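 active = activation above the mean of all tested compounds plus 3 SD, cut at about 5.5% in these data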
DAX1 inh-1 – NR0B1 (DAX1) inhibition; P51843; HEK293 Gal4-DAX1 luciferase reporter, luminescence; inhibition, % at 6.75 µM; 340,000 compounds, 0.99% hits; AID 504766;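 active = inhibition above the mean over all tested compounds plus 3 SD, cut at about 4.2% in these data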;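 note: inhibition shows as a rise in luminescence from relieved DAX1 repression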
Target sequence (P51843 207-470 limits assumed): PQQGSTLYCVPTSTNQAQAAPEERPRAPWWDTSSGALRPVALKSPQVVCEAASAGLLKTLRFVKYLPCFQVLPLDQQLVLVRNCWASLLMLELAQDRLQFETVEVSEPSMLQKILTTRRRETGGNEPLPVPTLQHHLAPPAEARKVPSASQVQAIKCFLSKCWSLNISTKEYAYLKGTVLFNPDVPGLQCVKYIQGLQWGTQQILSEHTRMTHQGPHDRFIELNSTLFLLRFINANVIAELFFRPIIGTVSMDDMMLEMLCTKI
DAX1 inh-2 – inhibitors of DAX1 repression of SF-1 activated StAR promoter; 370,000 compounds, 1.1% hits; inhibition, % at 6.8 µM; HEK293T StAR-luciferase reporter, SF-1/DAX-1 repression relief;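 active = inhibition above the mean over all tested compounds plus 3 SD, cut at about 3.6% in these data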;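 note: higher inhibition means more luminescence from relief of DAX-1 repression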
Of the large screens only hits and unclear results are named; the others gave an inactive call. Compounds with a hit are over-represented: about 4.5% of the library has one in this group of screens.

C=CCN1c2ccccc2Sc2cnccc21	none
O=CNc1cc(-c2ccccc2)cn2c(-c3ccc(F)c(Cl)c3)cnc12	ssDAF12 agonist 1.5 (no result: DAX1 inh-1)
N=c1cc(C2(O)CCCCC2)n2c(nc3ccccc32)s1	hgDAF12 agonist 11, DAX1 inh-2 3.6
CC1(NC(=S)Nc2ccc3ccccc3c2)CCS(=O)(=O)C1 (stereo unspecified)	none
N#Cc1ccc(OC[C@@H](O)CN2CCC(C(O)(c3ccccc3)c3ccccc3)CC2)cc1F	none (no result: GAA850 FXN act, DAX1 inh-1)
COc1ccc(NC(=O)c2ccccn2)cc1OC	hgDAF12 agonist 11.6, DAX1 inh-1 4.4
C[C@@H]1OC(C2CCCCC2)N(C)[C@H]2C[C@H]3c4cc(-c5ccc6c(c5)OCO6)ccc4CCN3C[C@@H]12 (stereo partly specified)	none (no result: GAA850 FXN act, DAX1 inh-1)
CCCC(=O)N1CCC1(C)C(=O)Nc1ccc2nccnc2c1 (stereo unspecified)	hgDAF12 agonist 11 (no result: DAX1 inh-1)
CCOC(=O)C1=C(C(=O)OCC)C2N(Cc3ccc(C(F)(F)F)cc3)c3ccccc3[C@@]23C[C@@H](C(=O)OC)N(S(=O)(=O)c2ccc(OC)cc2)C3=N1 (stereo partly specified)	none (no result: GAA850 FXN act, DAX1 inh-1)
Clc1ccc(-c2csc(N/N=C/c3ccco3)n2)cc1	DAX1 inh-1 6.2
CS(=O)(=O)N(CC(=O)Nc1ccccc1C(=O)N1CCOCC1)c1ccc(Cl)cc1	none
CC(C)C[C@@H]1COc2cc(Br)ccc2S(=O)(=O)N1Cc1cn(Cc2ccco2)nn1	none (no result: GAA850 FXN act, DAX1 inh-1)
O=[N+]([O-])c1ccc(NN=CCCc2ccccc2)nc1	hgDAF12 agonist 12.5
C#CCCC(=O)O[C@H]1CCC[C@@]2(C(=O)N(Cc3ccccc3)c3ccccc32)[C@H]1NC(=O)CCc1ccccc1	none (no result: GAA850 FXN act, DAX1 inh-1)
Cc1ccc([N+](=O)[O-])c(OCc2ncc(Cl)n2C)c1	ssDAF12 agonist 1.1
CC(=O)Cn1cnc2sc(-c3ccccc3)cc2c1=O	hgDAF12 agonist 11
CCC1CCc2c(sc(NC(=O)c3ccoc3C)c2C(N)=O)C1 (stereo unspecified)	hcDAF12 agonist 5.9
COCCn1c(C)cc(/C=C(\C#N)C(=O)OCC(=O)Nc2ccc(S(N)(=O)=O)cc2)c1C	hcDAF12 agonist 6.4, DAX1 inh-1 5.0
COc1ccc(C(O)c2nc(-c3cccc(C(=O)O)c3)cs2)cc1 (stereo unspecified)	none (no result: DAX1 inh-1)
Cc1cccc(C)c1NC(=O)C(CCc1ccccc1)n1c(=O)c(-c2ccccc2)nc2ccccc21 (stereo unspecified)	none (no result: GAA850 FXN act, DAX1 inh-1)
c1ccc(-c2cn3nc4c(nc3n2)CCCC4)cc1	none
COC(=O)[C@@H](Cc1c[nH]c2ccccc12)NCc1cccc(B(O)O)c1	hcDAF12 agonist 5.8
CCCCc1nc2cc(C(=O)N3CCC(O)CC3)ccc2o1	ssDAF12 agonist 1.0, hgDAF12 agonist 11, hcDAF12 agonist 6.2
Cc1cccnc1NC(=O)c1ccc(S(=O)(=O)N2CCCCC2)cc1	none
CCCCCC1CCC(c2ccc(/C(N)=N/O)cc2)CC1 (stereo unspecified)	DAX1 inh-1 5.5
S=C(NN=C1C2CC3CC(C2)CC1C3)Nc1ccccc1	ssDAF12 agonist 1.2, hcDAF12 agonist 6.1
O=C(CCn1nnc(-c2cccs2)n1)N1CCOCC1	none (no result: GAA850 FXN act, DAX1 inh-1)
CCCCOc1ccc(C(=O)NC2CCCCN(Cc3cccc(C(F)(F)F)c3)C2=O)cc1 (stereo unspecified)	none (no result: GAA850 FXN act, DAX1 inh-1)
COc1ccc(Nc2nc3ccc(OC)cc3s2)cc1	hgDAF12 agonist 12.1
S=C(NCc1cccc(Cl)c1)OC1CCC12CCC(c1ccccc1)CC2 (stereo unspecified)	none (no result: GAA850 FXN act, DAX1 inh-1)
Cc1ccc(O)c(N=Cc2cc(Cc3ccccc3)cc([N+](=O)[O-])c2O)c1	none
CCn1c(SCC(=O)Nc2ccc(NC(C)=O)cc2)nc2c([nH]c3ccccc32)c1=O	ssDAF12 agonist 1.1, hcDAF12 agonist 5.6
CCOC(=O)Cn1cc(CN2CCS(=O)(=O)N(Cc3ccc(Cl)cc3)C(C(=O)OC)C2)nn1 (stereo unspecified)	none (no result: GAA850 FXN act, DAX1 inh-1)
COc1cccc(/C(O)=C2/C(=O)C(=O)N(CCCN3CCOCC3)C2c2ccncc2)c1 (stereo unspecified)	none
COc1ccc(N2CCN(C(=O)c3cc4c(-c5ccc(Cl)cc5)nn(C)c4s3)CC2)cc1	hcDAF12 agonist 6.0
CN(C)c1cccc(-c2nnc(SCCCC#N)o2)c1	hgDAF12 agonist 10.9
C=CCN=C1NC(c2ccccc2C(F)(F)F)C(C(=O)OC)=C(C)N1Cc1ccc(C(F)(F)F)cc1 (stereo unspecified)	none (no result: GAA850 FXN act, DAX1 inh-1)
C[C@@H]1CCN(C2CC2)S(=O)(=O)c2c(cccc2N2CC[C@H](O)C2)O1	none (no result: GAA850 FXN act, DAX1 inh-1)
COc1ccccc1CC(=O)Nc1ccc([N+](=O)[O-])cc1O	DAX1 inh-1 5.9
CCC(=O)Nc1ccc(/C(C)=N\NC(=O)c2ccc(C)s2)cc1	none
O=c1[nH]c2ccc(NS(=O)(=O)c3ccc(Cl)cc3)cc2[nH]1	DAX1 inh-1 5.0
